Results as given in paper PMC4552634, “A New Set of Chemical Starting Points with Plasmodium falciparum Transmission-Blocking Potential for Antimalarial Drug Discovery” (PLoS ONE, 2015).
Like-named read-outs stand apart in the source and are kept apart here. The campaign covered roughly 13,000 compounds. About 3,200 (25%) showed an effect of 50% or more. The list shows a part of the results.

System: P. falciparum stage V gametocytes
Parameters: BacTiter-Glo ATP luminescence viability of purified stage V gametocytes in 384-well plates, per cent inhibition versus DMSO
Conditions: 48 h, 5 µM, inhibitor

Structure (SMILES) | % Inhibition | % Inhibition (% Inhibition)
CCOc1ncccc1CN1CCC(N2CCc3cc(NC(=O)c4ccco4)ccc32)C1 (centres unmarked) [TCMDC-135074] | -21.9% | 
COc1ccc(Cl)cc1NC(=O)CN(C)C(=O)c1cnn(-c2ccccc2)n1 [TCMDC-125457] | 95.1% | 
CCOc1ccc(-c2nonc2NC(=O)c2cccc(Cl)c2)cc1OCC [TCMDC-125200] | 91.59% | 
FC(F)(F)c1ccc2nccc(NN=Cc3cccnc3)c2c1 [TCMDC-142021] | -27.85% | 
CN1CCN(CCCN(Cc2ccc(-c3cccc(CNCc4ccc5c(c4)OCO5)c3)cc2)C(=O)Nc2ccccc2)CC1 [TCMDC-140606] | 65.32% | 
COc1ccc2nccc([C@@H](O)CN3CCC(NCc4cc5ccccc5nn4)CC3)c2c1 [TCMDC-140972] | -3.79% | 
O=C(Nc1cc(C(F)(F)F)ccc1-n1cncn1)C1(c2ccccc2)CC1 [TCMDC-125454] | 25.16% | 
CCc1cccc2c(C#N)cn(CC(=O)Nc3ccc(OC)cc3)c12 [TCMDC-123527] | 78.76% | 
Cc1ccccc1N1CCN(c2ccc(C(=O)Nc3ccccc3)cn2)CC1 [TCMDC-134582] | 6.226% | 
O=C(O)c1cccc2c(-c3ccncc3)cccc12 [TCMDC-139219] | 9.999% | 
O=C(Nc1ccc(C(F)(F)F)cc1)c1ccc(S(=O)(=O)NCC2CCCN(CC3CCCCC3)C2)cc1 (stereo not drawn) [TCMDC-133680] | -21.48% | 
O=C(Nc1ccc(C(F)(F)F)cc1)NC1CCN(c2ccnc3cc(Cl)ccc23)CC1 [TCMDC-133568] | -13.61% | 
O=C(N[C@H](CC1CCCCC1)C(=O)NC1CCCc2ccccc21)c1ccc(O)c(-c2cccc([N+](=O)[O-])c2)c1 (stereo partly drawn) [TCMDC-140799] | 21.9% | 
O=[N+]([O-])c1cc2c(cc1C=NNc1nc(Nc3ccccc3)nc(Nc3ccccc3)n1)OCO2 [TCMDC-124249] | -0.02415% | 
OC(c1n[nH]c(=S)n1-c1ccccc1)C(O)c1n[nH]c(=S)n1-c1ccccc1 (stereo not drawn) [TCMDC-125763] | 1.463% | 
Cc1cc(N[C@@H](Cc2ccccc2)C(=O)NCc2cccs2)nc(Nc2ccccc2)n1 [TCMDC-134734] | -21.51% | 
Cc1cc(N(C)C)nc(Nc2ccc(NC(=O)COc3ccccc3)cc2)n1 [TCMDC-124975] | -15.54% | 
N#CN1CC[C@H](CS(=O)(=O)c2cccc(Br)c2)C1 [TCMDC-133806] | 9.818% | 
CCN(CC)S(=O)(=O)c1cc(-c2ccc(=O)n(CC(=O)c3ccc(C)cc3)n2)ccc1C [TCMDC-124707] | -20.12% | 
CC1CN(Cc2cccc(F)c2)CCN1c1ccc(NC(=O)c2cccs2)cc1 (stereo not drawn) [TCMDC-135009] | 3.6% | 
Brc1ccc(Nc2nc(NCc3ccccc3)c3ccccc3n2)cc1 [TCMDC-124574] | 42.06% | 
Cn1cc(C2CCN(CCCCNC(=O)c3ccc(C(=O)Nc4ccc(C#N)cc4)cc3)CC2)c2ccccc21 [TCMDC-138788] | -0.3465% | 
COc1ccc(NC(=O)Nc2cccc(-c3ccc(-c4nc5ccc(C(F)(F)F)cc5[nH]4)cc3)c2)cc1 [TCMDC-133244] | -27.48% | 
CCC(C)c1ccc(NC(=O)Nc2ccnc3ccccc23)cc1 (centres unmarked) [TCMDC-139723] | 3.75% | 

Structure (SMILES) | % Inhibition | % Inhibition (% Inhibition)
c1ccc(-c2cccnn2)cc1 [TCMDC-123929] | -43.62% | 
CCOC(=O)c1c(CSc2ccccc2)oc2cc(CN(C)C)c(O)c(Cl)c12 [TCMDC-124095] | -76.05% | 
Fc1ccc2[nH]c(-c3ccc(-c4ccc(CN5CCC(CCN6CCCCC6)CC5)cc4)s3)nc2c1 [TCMDC-133932] | 102.4% | 
Cc1noc(C)c1-c1ccc2c(Nc3ccc(C#N)cc3)c(C(N)=O)cnc2c1 [TCMDC-136029] | 27.78% | 
NC(N)=Nc1cccc(NC(=O)Nc2cccc(N=C(N)N)c2)c1 [TCMDC-137209] | -4.06% | 
Cc1ccccc1C1CCN(C2CCC(NC(=O)c3cc4cc(C(C)C)ccc4[nH]3)CC2)CC1 (centres unmarked) [TCMDC-133554] | 15.06% | 
N=C(N)NN=CC(=O)Nc1ccc(Br)cc1 [TCMDC-137562] | -7.978% | 
Cc1cccc(C(=O)NC(NC(=S)Nc2ccc([N+](=O)[O-])cc2)C(Cl)(Cl)Cl)c1 (stereo not drawn) [TCMDC-124177] | 26.63% | 
CC(=O)Nc1ccc(CN2CCC(NC(=O)c3ccc(-c4cccc(C(F)(F)F)c4)s3)CC2)cc1 [TCMDC-134332] | 3.235% | 
O=C(Nc1ccccc1)Nc1cccc(-c2cccc(-c3nc4ccc(F)cc4[nH]3)c2)c1 [TCMDC-133154] | -14.02% | 
O=C(Nc1cccc(CN2CCCN(Cc3ccc(O)cc3)CC2)c1)c1ccc2ccccc2c1 [TCMDC-141857] | 26.89% | 
CCC1(CC)C(=O)N=C(N2CCCCC2)N(C)C1=O [TCMDC-124231] | 77.81% | 
CC(C)COc1ccc(Cl)cc1Cc1nc(-c2nc3ccc(CN4CCCC4)cc3[nH]2)co1 [TCMDC-136810] | -7.137% | 
CCCCNCC(O)COc1ccccc1-c1ccc(N/N=C/c2cccc3ccccc23)nn1 (stereo not drawn) [TCMDC-139416] | 102.4% | 
O=C(C1CCCC1)N1CCOC(CCN2CCC(c3ccccc3)CC2)(c2ccc(Cl)c(Cl)c2)C1 (stereo not drawn) [TCMDC-135327] | -12.01% | 
COc1ccc(CN2CCN(Cc3cc(Cl)ccc3O)CC2CCO)c(C)c1C (centres unmarked) [TCMDC-124638] | -22.47% | 
COc1ccc(Br)cc1C1C2C(=O)N(c3ccc(Br)cc3)C(=O)C2C2(C(=O)O)CC(OCc3ccccc3)CN12 (stereo not drawn) [TCMDC-139264] | 14.59% | 
Oc1ccc(CCNc2nc(NCc3ccccc3-c3ccc(C(F)(F)F)cc3)nc(N3CCCNCC3)n2)cc1 [TCMDC-133388] | 24.02% | 
O=C(NC(=S)Nc1cc(C(F)(F)F)cc(C(F)(F)F)c1)c1ccc(Cl)cc1 [TCMDC-124077] | 25.76% | 
CSc1ccc2ccccc2c1CNCCCCCCNCc1c(SC)ccc2ccccc12 [TCMDC-137758] | 72.82% | 
COc1cc(-c2cc3cc(Cl)c(Cl)cc3[nH]2)ccc1C(=O)NCCC1CCCN1C (centres unmarked) [TCMDC-141287] | -25.11% | 
OCC1CCN(Cc2cccc(-c3ccc(-c4nc5ccc(C(F)(F)F)cc5[nH]4)cc3)c2)CC1 [TCMDC-133123] | 76.36% | 
CCCCCCN1CCCN(Cc2ccc(C(=O)Nc3ccc(C(C)(C)C)cc3)cc2)CC1 [TCMDC-136446] | -5.342% | 
O=C(Nc1cccc(Cl)c1)N[C@H]1CCN(Cc2ccc(OCCCN3CCCCC3)cc2)C1 [TCMDC-141788] | 103.5% | 

Structure (SMILES) | % Inhibition | % Inhibition (% Inhibition)
CCn1ccc2c(N3CCCS3(=O)=O)cc(C(=O)N[C@@H](Cc3ccccc3)[C@H](O)CNC3CCCCC3)cc21 [TCMDC-135315] | 41.25% | 
COc1ccc2c(c1)CCN(CCN1CCC(CNC(=O)c3ccc(-c4ccc(C#N)cc4)cc3)CC1)C2 [TCMDC-138881] | -33.61% | 
COc1cc2nc(N(C)Cc3cccc(I)c3)nc(N)c2cc1OC [TCMDC-131898] | -39.77% | 
COCCN(C)c1ccc(C(=O)Nc2ccccc2)cc1NS(=O)(=O)Cc1ccccc1 [TCMDC-134575] | 41.39% | 
COc1ccc2cc(C(=O)NC3CCC(CCN4CCc5cc(C#N)ccc5C4)CC3)[nH]c2c1 (stereo not drawn) [TCMDC-139193] | -26.16% | 
CCN(CC)CCN(Cc1ccc(-c2ccc(C(F)(F)F)cc2)cc1)C(=O)Cn1c(CCc2cc(F)c(F)c(F)c2)nc(=O)c2ccccc21 [TCMDC-140944] | 66.72% | 
COc1cc(OC)c(NC(=O)COc2ccc(C)cc2)cc1Cl [TCMDC-123682] | 23.04% | 
CNC(=O)/C=C/c1cc(NC(=O)Nc2ccnc3c(Br)cccc23)ccc1OC [TCMDC-140331] | 7.673% | 
CN1CC[C@@H](Oc2cc(Nc3nc(-c4ccc(C#N)cc4)cs3)ccc2Cl)C1 [TCMDC-136291] | 12.39% | 
CNCCCCCCc1ccc(CC(C)NCC(O)c2cccc(Cl)c2)cc1 (centres unmarked) [TCMDC-131495] | 95.63% | 
Nc1nc(N)c2cc(Cc3ccc([N+](=O)[O-])cc3)cnc2n1 [TCMDC-137920] | -6.074% | 
COc1cc(NC(=O)Nc2ccnc3ccccc23)cc(OC)c1 [TCMDC-139446] | 84.12% | 
Cc1[nH]c(C)c(-c2ccc(-c3ccccc3Cl)nc2)c(=O)c1Cl [TCMDC-136303] | 74.15% | 
Cc1noc(C)c1C(=O)N1CCc2cc3nccc(N4CCN5CCC[C@H]5C4)c3cc21 [TCMDC-140041] | -37.7% | 
O=C(CSc1nc(-c2ccccc2Cl)ns1)Nc1cccc(Cl)c1 [TCMDC-124548] | 67.64% | 
CC(C)C1=C[C@H]2C[C@]3(C4OCCO4)[C@@H]4CC[C@@H](C)[C@H]4C[C@@]2(C(=O)OCC2COCO2)[C@]13C(=O)OC(c1ccccc1)c1ccccc1 (stereo partly drawn) [TCMDC-131949] | -14.13% | 
N#Cc1ccc2c(c1)CN(CC[C@H]1CC[C@H](NC(=O)/C=C/c3c[nH]c4ccccc34)CC1)CC2 [TCMDC-139133] |  | 11.83%
N#Cc1ccc2c(c1)CCN(CCC1CCC(NC(=O)/C=C/c3c[nH]c4ccc(F)cc34)CC1)CC2 (centres unmarked) [TCMDC-139667] | -9.203% | 
Nc1c2c(nc3ccc(NC(=O)CCCCCc4ccccc4)cc13)CCCC2 [TCMDC-139060] | -0.3465% | 
O=C(CNc1ccc(Cl)c(S(=O)(=O)N2CCCC2)c1)Nc1ccc(Br)cc1F [TCMDC-125102] | 24.63% | 
O=S(=O)(NCCN1CCCC1)c1cccc(-c2cccc(CNCc3ccc(F)cc3)c2)c1 [TCMDC-132276] | 98.39% | 
O=C(/C=C/c1ccc(-c2nc3ccc(Cl)cc3[nH]2)cc1)NCc1cccc(F)c1 [TCMDC-140444] | -5.382% | 
CC(C)(C)c1ccc(S(=O)(=O)Nc2cc(Cl)ccc2Cn2ccc(N3CCNCC3)nc2=O)cc1 [TCMDC-132581] | 5.996% | 
